Most compounds without a hit are left out; they make up all but 3.1% or so of the library.
SIRT5 block: inhibitors of human sirtuin-5 desuccinylase; Q9NXA8; Purified SirT5, succinyl-peptide AMC, trypsin-coupled fluorescence; inhibition, % at 15 µM; 330,000 tested, 1.1% active; AID 652115; in the data active = inhibition above about 15%
Target sequence (Q9NXA8 whole entry, looked up): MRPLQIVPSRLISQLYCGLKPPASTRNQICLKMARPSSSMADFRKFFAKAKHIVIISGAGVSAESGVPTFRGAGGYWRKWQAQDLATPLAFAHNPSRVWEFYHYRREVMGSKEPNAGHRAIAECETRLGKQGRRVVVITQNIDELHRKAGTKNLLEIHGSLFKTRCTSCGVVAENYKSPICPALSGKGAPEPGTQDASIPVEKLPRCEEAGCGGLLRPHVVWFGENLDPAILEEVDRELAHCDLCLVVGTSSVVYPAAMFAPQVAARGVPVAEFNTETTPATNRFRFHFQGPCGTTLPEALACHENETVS
FGF22 binding: shifts melting point of recombinant human FGF22 | recombinant FGF22 thermal shift, SYPRO orange fluorescence; percent of sucrose octasulfate shift, DMSO zero | activity (Tm shift, normalised), % at 9.99 µM | 340,000 tested, 1.5% active | AID 651658;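 active = mean Tm shift, scaled 0 neutral to 100 positive control, at about 1.3% or above, every replicate too, limit read from the data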
CASP6 VEID inh: inhibitors of human caspase-6; P55212; purified caspase-6, Z-VEID-R110 cleavage fluorescence; inhibition, % at 12.5 µM; 350,000 tested, 0.53% active; AID 686996;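 active = mean inhibition across replicates at least about 35%, with every replicate also reaching that limit, limit read from the data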;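 note: 0% = median of neutral control wells and 100% = no fluorescence left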
ERAP1 inh: blocks human ERAP1 aminopeptidase activity; Q9NZ08; recombinant ERAP1, Leu-AMC fluorescence, 60 min; inhibition, % at 10.7 µM; 340,000 tested, 0.15% active;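 active = mean replicate inhibition of at least 30%, or all replicates individually reaching that 30% level; inactive = mean below 30% and not every replicate reaching it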;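 note: 0% = neutral control wells and 100% = L-leucinethiol positive control wells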
An asterisk follows results filed as active; / = not tested or not shown.

SMILES	SIRT5 block	FGF22 binding	CASP6 VEID inh	ERAP1 inh
Cc1noc(C)c1CSCC(=O)N(C)CC(=O)Nc1ccc(Cl)c(Cl)c1	1	0	-64	0
Cc1cc(C)nc(N2CCC(C(=O)NCCc3ccc(F)cc3)CC2)n1	-2	/	0	2
C/[N+]([O-])=C\CC(=O)c1ccc(-c2ccccc2)cc1	-3	0	-4	-10
CCOC(=O)Cc1cnc(NC(=O)CSc2nc3ncnc(N)c3[nH]2)s1	1	1	1	-2
Nc1ccc(-c2c3ccc(=O)cc-3oc3cc(O)ccc23)cc1C(=O)O	19*	0	-30	13
O=C(CN1C(=O)/C(=C/c2ccco2)SC1=S)NC1CCS(=O)(=O)C1 (stereo not given)	10	0	49*	5
C[C@@H]1CN([C@@H](C)CO)C(=O)Cc2cc(NS(=O)(=O)c3cn(C)cn3)ccc2O[C@H]1CN(C)C(=O)Nc1ccc(F)cc1	-2	0	-1	-1
CCC(=O)Nc1ccc2c(c1)OC[C@H](C)N(C(=O)CN(C)C)C[C@@H](C)[C@@H](OC)CN(C)C2=O	-2	0	-3	3
CCOC(=O)CN1C(=O)S/C(=C\c2ccc(-c3cccc(C(=O)O)c3C)o2)C1=O	4	0	15	-7
O=C(O)c1c2c(nc3ccccc13)/C(=C/c1ccccc1[N+](=O)[O-])CCC2	-3	0	5	-5
COc1ccccc1S(=O)(=O)N(C)C[C@H]1Oc2cc(C#CCC(C)C)ccc2S(=O)(=O)N([C@@H](C)CO)C[C@H]1C	-1	/	-3	-5
CO[C@H]1CN(C)C(=O)c2ccc(NC(=O)Nc3ccc(C(F)(F)F)cc3)cc2OC[C@H](C)NC[C@H]1C	15*	-1	3	-3
C[C@@H]1CN([C@H](C)CO)C(=O)c2cc(NC(=O)Cn3cnnn3)ccc2O[C@@H]1CN(C)S(=O)(=O)c1ccc(Cl)cc1	10	1	3	-5
CO[C@H]1CN(C)C(=O)c2cc(NC(=O)c3ccccc3F)ccc2OC[C@@H](C)NC[C@@H]1C	26*	0	-2	0
COc1ccc(N(C(=O)c2cnsn2)C(C(=O)NC2CCCCC2)c2ccncc2)cc1 (stereo not given)	2	43*	1	0
Cc1ccc(CNC(=O)CSCc2ccccc2)cc1	-6	42	-2	2
O=C(C[C@H]1CC[C@H]2[C@@H](COC[C@@H](O)CN2C(=O)c2ccccc2F)O1)NCc1ccc(Cl)c(Cl)c1	/	0	/	/
CCNc1nc(C#N)nc2c1ncn2-c1cc(F)cc(F)c1	25*	0	-4	1
CCOC(=O)c1nn(-c2ccc(OC)cc2)c(=O)c2c(N)scc12	0	0	45*	1
Clc1cccc(Cc2c(-c3ccco3)nc3ccc(Br)cn23)c1	0	0	-2	-3
O=C(NCC(c1ccc(F)cc1)N1CCOCC1)c1cc(F)c(F)c(F)c1F (stereo not given)	-3	43*	-4	0
CS(=O)(=O)N1CCN(CCN2C(=O)c3cccc4cccc(c34)C2=O)CC1	-4	45*	2	-3
O=C(COC(=O)Cc1ccc(Br)cc1)NC1CCCC1	/	43*	2	0
Cc1ccc(C)c(/C=C(\C(=O)O)c2ccc(S(=O)(=O)N3CCCCC3)s2)c1	-4	1	37*	-4
COc1cc(N2C(=O)c3ccccc3C2=O)c(Cl)cc1C(=O)OCC(=O)N(C)C	-7	43*	2	-1
SMILES	SIRT5 block	FGF22 binding	CASP6 VEID inh	ERAP1 inh
CC1CN(C)C(C)C/C1=N\Oc1ccc([N+](=O)[O-])cc1 (stereo not given)	2	0	-2	-1
O=C(COc1cccc2ccccc12)N1CCN(c2ccccn2)CC1	18*	0	1	-1
Oc1ccc(-c2n[nH]c(C(F)(F)F)c2-c2ccccc2)c(O)c1	44*	0	/	1
C/C=C/c1ccc(C2[C@H]3CNC[C@@H]2N3C(=O)Nc2ccc3c(c2)OCO3)cc1 (stereo not given in full)	2	0	1	0
CCOC(=O)CSC1=C(C#N)C(c2sccc2C)C(C(C)=O)=C(C)N1 (stereo not given)	34*	0	0	0
O=C(Nc1ccc2c(c1)[C@@H]1C[C@@H](CC(=O)N3CCc4ccccc4C3)O[C@H](CO)[C@@H]1O2)C1CCC1	1	0	2	1
CCCC#Cc1ccc2c(c1)O[C@@H](CN(C)S(=O)(=O)c1cccc(F)c1)[C@@H](C)CN([C@H](C)CO)S2(=O)=O	1	0	-4	0
CC(C)c1ccc(NC2CCCN(C(=O)CCN3CCCC3=O)C2)cc1 (stereo not given)	0	0	-1	-1
